# Source: PubChem BioAssay AID2014 (Sanford-Burnham Center for Chemical Genomics, 2009)
# Screen size: about 290,000 compounds; about 3,000 (1%) were called active. How the calls were made is not given here. The full list was thinned out, with actives kept by preference.
# Target: Polyadenylate-binding protein 1 (Homo sapiens) (UniProt P11940)
# Test: blockers of PABP interaction with poly(A) – biochemical, fluorescence polarization, uHTS, primary screen (AID 2014);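 further: calls also rest on retests at 20 µM and on dose response follow-up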
# Details: PABP-poly(A) RNA binding, stronger effect = higher value
# Sequence of Polyadenylate-binding protein 1 (Homo sapiens) (P11940 whole entry, looked up): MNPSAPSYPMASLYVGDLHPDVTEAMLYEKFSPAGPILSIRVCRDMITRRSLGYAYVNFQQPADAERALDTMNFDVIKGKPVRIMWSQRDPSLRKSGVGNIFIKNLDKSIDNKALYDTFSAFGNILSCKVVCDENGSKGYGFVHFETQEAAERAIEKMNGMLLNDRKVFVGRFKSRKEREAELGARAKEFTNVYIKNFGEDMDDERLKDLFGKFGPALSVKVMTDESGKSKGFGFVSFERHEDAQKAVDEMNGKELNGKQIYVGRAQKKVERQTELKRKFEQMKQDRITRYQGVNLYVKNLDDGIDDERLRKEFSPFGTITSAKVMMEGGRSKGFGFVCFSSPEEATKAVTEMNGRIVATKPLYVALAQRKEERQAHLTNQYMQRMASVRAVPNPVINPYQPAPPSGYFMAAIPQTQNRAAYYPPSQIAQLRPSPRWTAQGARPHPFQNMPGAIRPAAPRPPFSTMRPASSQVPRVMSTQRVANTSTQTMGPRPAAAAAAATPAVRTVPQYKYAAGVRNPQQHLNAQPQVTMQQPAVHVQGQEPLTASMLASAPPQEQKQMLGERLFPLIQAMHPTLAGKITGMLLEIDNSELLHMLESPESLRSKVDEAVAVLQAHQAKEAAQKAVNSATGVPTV
Compound,inhibition (at 35 µM),"inhibition (confirmation repeats, at 20 µM)"
Cc1nc2c(c(=O)n1Cc1ccco1)c1nc3ccccc3nc1n2Cc1ccccc1,57.3% (active),–
CC(=O)c1cnc(SCCN2C(=O)c3ccccc3C2=O)nc1C,-5.5% (inactive),–
COCCCNc1nc2c(-c3cccc(C)c3)nnn2c2ccc(Cl)cc12,3.2% (inactive),–
COc1ccc(-c2csc(Nc3ccc(O)cc3)n2)cc1,6.1% (inactive),–
CSc1ccc(/C=N/N2CCN(Cc3ccccc3Cl)CC2)cc1,3.3% (inactive),–
Cc1ccc2nc3c(cc(C(=O)NCCc4ccccc4)c(=N)n3CC3CCCO3)c(=O)n2c1 (stereo unspecified),83.3% (active),–
Cc1ccc(N2CCN(C(=O)c3cccs3)CC2)c(C)c1,3.2% (inactive),–
CC(NC(=O)c1cc(=O)[nH]c2ccccc12)c1ccc(F)cc1F (stereo unspecified),12.3% (inactive),–
Cc1nc2ccccc2c(=O)n1Cc1ccc([N+](=O)[O-])cc1,-8.9% (inactive),–
CCOC(=O)N1CC=C2C(C#N)=C(N)C(C#N)(C#N)[C@H](c3cccs3)[C@H]2C1,82.2% (active),–
Cc1cccc(NC(=O)c2sc3nc(N4CCOCC4)c4c(c3c2N)CCCC4)c1,4.1% (inactive),–
CCCc1nc2c(c(=O)c3ccccc3n2C)c(=O)n1-c1cc(C)cc(C)c1,4.7% (inactive),–
O=C(COc1ccc(Cl)cc1)Nc1ccccc1CO,4.7% (inactive),–
COc1ccccc1NC(=O)CSc1nnc(C)n1CC1CCCO1 (stereo unspecified),9.2% (inactive),–
O=C(OCc1cc(Cl)ccc1OC(F)F)c1cccnc1,16.1% (active),81.2%
Cc1ccc(-n2ncc3c2CCCC3NC(=O)c2cnccn2)cc1C (stereo unspecified),5.7% (inactive),–
CCOC(=O)C1=C(C)NC(=S)NC1c1cccs1 (stereo unspecified),3.2% (inactive),–
CCc1c(-c2ccccc2)nc(N)c(C#N)c1-c1cccs1,-4.1% (inactive),–
COc1cc(NC(=O)CSc2ccc(-c3cccnc3)nn2)cc(OC)c1,15.1% (inactive),–
S=C(NCCc1ccccc1)N1CCn2cccc2C1c1ccncc1 (stereo unspecified),6.4% (inactive),–
O=C(O)c1cc(S(=O)(=O)N(Cc2ccccc2)c2cccc(C(F)(F)F)c2)ccc1Cl,7.3% (inactive),–
O=C(CCCN1C(=O)/C(=C/c2ccco2)SC1=S)Nc1ccccc1,17.5% (active),52.5%
O=C(Nc1ccccc1)/C(=C\c1ccco1)NC(=O)c1ccco1,14.9% (inactive),–
O=c1ccc2cc(S(=O)(=O)Nc3ccccc3F)ccc2o1,-1.5% (inactive),–

Compound,inhibition (at 35 µM),"inhibition (confirmation repeats, at 20 µM)"
Cc1ccnc2nc(C(=O)Nc3nnc(-c4ccccc4)o3)nn12,-1.8% (active),82.4%
COC(=O)c1sccc1NC(=O)COc1ccc(Cl)cc1,81% (active),58.4%
CC(=O)Nc1ccc(NC(=O)CN2C(=O)COc3ccc(S(=O)(=O)N4CCCCC4)cc32)cc1,0% (inactive),–
COc1ccc(C(CNCC(=O)Nc2ccccc2F)N(C)C)cc1 (stereo unspecified),-7.5% (inactive),–
CCc1ccc(N2CC(C(=O)N3CCCCCC3)CC2=O)cc1 (stereo unspecified),-12.2% (inactive),–
COc1ccc(S(=O)(=O)c2c[nH]c(=S)[nH]c2=O)cc1Cl,26% (inactive),–
COc1ccc2c(C)c(CCC(=O)NC3CC3)c(=O)oc2c1C,11.8% (inactive),–
CC(C)Nc1ccc(-n2nc3ccccc3[n+]2[O-])cc1,1% (inactive),–
O=S(=O)(c1ccc(Br)cc1)N1CCC(c2nc3ccccc3[nH]2)CC1,3.9% (inactive),–
COc1ccccc1C(=O)Nc1ccnn1C1CCN(C(=O)C(C)(C)C)CC1,8.7% (inactive),–
Cc1cccc(NC(=O)c2sc3nc4c(c(-c5ccco5)c3c2N)CCC4)c1,63% (active),87.7%
COc1cc(CC(=O)NCc2cccs2)cc(OC)c1OC,-5.2% (inactive),–
O=C(Nc1ccc(Br)cc1F)C1CC(=O)N(C2CCCCC2)C1 (stereo unspecified),-1% (inactive),–
CCN(c1ccccc1)S(=O)(=O)c1cc2c(cc1C)n(C)c(=O)c(=O)n2C,-2% (inactive),–
O=C(COc1ccc(/C=N/NC(=O)c2ccc(O)cc2)cc1)Nc1ccc([N+](=O)[O-])cc1,94.5% (active),77.2%
O=C(CCNS(=O)(=O)c1cccs1)N1CCN(c2ccc(F)cc2)CC1,2.5% (inactive),–
CCOc1ccc(N(CC)S(=O)(=O)c2cccc3nsnc23)cc1,51% (inactive),37.2%
C=CCNC(=O)CSc1nc2scc(-c3ccco3)c2c(=O)n1CC=C,15.2% (inactive),–
O=C(N/N=C/c1cc(Cl)cc([N+](=O)[O-])c1O)C(O)(c1ccccc1)c1ccccc1,30.5% (inactive),–
CC1CCCN(S(=O)(=O)c2ccc(-c3ccc(=O)[nH]n3)o2)C1 (stereo unspecified),3.3% (inactive),–
CC1CN(C(=S)Nc2ccc(S(N)(=O)=O)cc2)CC(C)O1 (stereo unspecified),-12.5% (inactive),–
CC1(C)Oc2ccc3ccc(=O)oc3c2/C(=C/NCCO)C1=O,51.8% (active),–
Cc1ccc(/C=C/C(=O)Nc2ccc([N+](=O)[O-])c(NC(=O)/C=C/c3ccc(C)o3)c2)o1,0% (active),119%
COc1cc([C@H](Cc2ccccc2)NC(C)=O)oc(=O)c1,76.2% (active),–

Compound,inhibition (at 35 µM),"inhibition (confirmation repeats, at 20 µM)"
CC(C)c1ccccc1OCC(O)CN(CC(O)COc1cccc2ccccc12)C(C)C (stereo unspecified),5.7% (inactive),–
Cc1cccc(OCC(O)Cn2c(N3CCCCC3)nc3c2c(=O)[nH]c(=O)n3C)c1 (stereo unspecified),-7.3% (inactive),–
CCOC(=O)N1CCC(N2Cc3cccc(C(=O)Nc4c(C)cccc4CC)c3C2=O)CC1,-4.1% (inactive),–
COc1ccc(NS(=O)(=O)c2cc(NC(=O)/C=C/c3cc(OC)c(OC)c(OC)c3)ccc2N2CCCCC2)cc1,-9.8% (inactive),–
C/C(=N\Nc1nncc2ccccc12)c1ccc(Cl)c([N+](=O)[O-])c1,2% (inactive),–
COc1cc(C(=O)N2CCN(C3CCC(C)CC3)CC2)cc(OC)c1OC (stereo unspecified),7.5% (inactive),–
O=C(CSc1ccc(-c2ccco2)nn1)Nc1cccc(F)c1,-7.4% (inactive),–
Cc1cc(O)c(C(=O)/C=C/c2c(F)c(F)c(F)c(F)c2F)c(=O)o1,-2.1% (inactive),–
O=C(N/N=C/c1cccc([N+](=O)[O-])c1)c1ccncc1,-0.6% (inactive),–
COc1ccc(Cc2nc3ccc(C(=O)NCC4CCOCC4)cc3o2)cc1OC,11.1% (inactive),–
COc1ccccc1-c1noc(CSc2nc(C)cc(=O)[nH]2)n1,56.6% (active),–
CCOC(=O)N1CCN(C(=O)COCc2cc(-c3ccc4c(c3)OCO4)on2)CC1,3.8% (inactive),–
CCCCC(=O)Nc1ccc2c(c1)OCCO2,-6.8% (inactive),–
CC1CSc2nnc(CCc3ccccc3)n21 (stereo unspecified),-2.9% (inactive),–
CSc1nc(-c2ccco2)nn1C(=O)CCc1ccccc1,7.1% (inactive),–
O=C(NCCc1ccc(Cl)cc1)C1CCCN1C(=O)NCc1ccccc1 (stereo unspecified),-1.3% (inactive),–
COc1ccc(C2NC(=O)c3ccccc3N2)cc1 (stereo unspecified),15.7% (inactive),–
CC1(c2ccc3ccccc3c2)NC(=O)N(CC(N)=O)C1=O (stereo unspecified),-4.5% (inactive),–
Cc1ccc(NC(=O)Cc2nnc(SCC(=O)Nc3nncs3)n2C)cc1,-10.3% (inactive),–
O=C1NN(c2ccccc2)C(=O)/C1=C/c1ccc(-c2cccc(C(=O)O)c2)o1,36.5% (inactive),–
CCC(C)Cn1c(O)cc2nn(-c3nc4ccccc4s3)c(=O)c-2c1C (stereo unspecified),68.7% (active),–
CN(C(=O)c1ccno1)c1nnc(-c2cccnc2)s1,12% (inactive),–
CNS(=O)(=O)c1cccc(C(=O)NCC2CCCCC2)c1,1% (inactive),–
C[C@H]1[C@H]2c3nc4ccccc4n3C[C@H]1ON2C1CCCCC1,-0.1% (inactive),–

Compound,inhibition (at 35 µM),"inhibition (confirmation repeats, at 20 µM)"
CCc1c(C)nc2cc(-c3cccs3)[nH]n2c1=O,3.2% (inactive),–
Cc1ccc(C(C[N+](=O)[O-])c2c(C)cc3ccccn23)cc1 (stereo unspecified),-2.2% (active),72.2%
N/C(=N\OS(=O)(=O)c1cccc([N+](=O)[O-])c1)c1ccncc1,-9.3% (active),74.6%
O=C1CCCC2=C1C(c1cccs1)CC(=O)N2c1ccc(F)cc1 (stereo unspecified),-1.2% (inactive),–
Cc1c(-c2ccccc2)nc(N)c(C#N)c1-c1cccs1,-3.2% (inactive),–
Cc1ccc(C(=O)NC2CCN(C(=O)Nc3ccccc3Cl)CC2)cc1,8.2% (inactive),–
CCCCOC(=O)c1[nH]c(C)c(C(=O)OC)c1C,-3.8% (inactive),–
O=C(CCS(=O)(=O)c1ccc(Br)cc1)NCCc1ccc(Cl)cc1,19.8% (inactive),10.6%
COc1ccc(-c2cc(C(=O)N3CCN(Cc4ccc5c(c4)OCO5)CC3)on2)cc1OC,6.7% (inactive),–
O=C(c1cc(=O)c2ccccc2o1)N1CCN(c2ccccc2)CC1,4.7% (inactive),–
COc1cc(NC(=O)c2ccc(-c3csc(C)n3)cc2)c(OC)cc1Cl,7.9% (inactive),–
COc1ccc(NC(=O)CCN2C(=O)/C(=C/c3ccc4c(c3)OCO4)SC2=S)cc1,28.4% (inactive),–
COc1ccccc1N(CC(=O)Nc1ccccc1C(=O)N1CCCC1)S(C)(=O)=O,0.7% (inactive),–
COc1ccc(OC)c(Nc2nc(-c3ccc(O)c(O)c3)cs2)c1,88.7% (active),–
COc1ccc(C(=O)N(C)CC(O)c2ccccc2)cc1OC1CCN(C(C)=O)CC1 (stereo unspecified),-3.1% (inactive),–
O=C(CCC1CCN(C(=O)c2cccc(Cl)c2F)CC1)Nc1ccccc1,-10.6% (inactive),–
Cc1ccc(N(Cc2cc(=O)[nH]c3ccccc23)C(=O)CCl)cc1,3% (inactive),–
COc1cc(/C=N\Nc2ccc([N+](=O)[O-])cn2)ccc1OCC(=O)O,13.3% (inactive),–
O=C(NNS(=O)(=O)c1ccccc1)c1cnn(-c2ccc(Cl)cc2)c1C(F)(F)F,11.5% (active),102%
COc1ccc2oc(=O)cc(CN3CCOCC3)c2c1,10.8% (inactive),–
CSc1ncc(C(=O)NCCCc2ccccc2)c(C)n1,-4.6% (inactive),–
CC1(OC(=O)CCc2ccccc2)C(=O)C=C2C=C(c3ccc(C#N)cc3)N(CCc3ccccn3)C=C2C1=O (stereo unspecified),26.9% (inactive),–
